Screening results from PubChem.
This excerpt belongs to a sample that is enriched for hits.
Cycloheximide cs = counter-screen for Shiga toxin inhibitors: cycloheximide protein synthesis inhibition. max response, %. AID 2314. cell reporter, cycloheximide protein synthesis inhibition counterscreen. 12% of 300,000 active; in the data active means max response mostly above about 13%, no sharp cut-off; inactive means mostly below about 14%; further: read at 38.3 µM for the half of the compounds with a filed dose
LASV entry inh = blocks Lassa virus binding to or entry into cells | Lassa virus pseudotype entry inhibition, cell reporter | Potency, µM (top dose mostly 37.9 µM), actives largely listed as inhibitors | 1.2% of 300,000 active | AID 540256; calls by dose curve; tested in HEK293 cells; further: nearly all actives have a fitted effect of over 50% in size
Marburg entry inh = blocks Marburg virus binding to or entry into cells; Marburg virus pseudotyped entry inhibition, cell reporter; Potency, µM (highest dose often 37.8 µM), actives largely listed as inhibitors; 1.8% of 300,000 active; calls by dose curve; tested in HEK293 cells
AMA1-RON2 inh = inhibitors of Plasmodium falciparum AMA1-RON2 interaction | Potency, µM (top dose mostly 58.2 µM), most hits filed as inhibitors | AlphaScreen AMA1-biotinylated RON2 peptide binding | 0.2% of 360,000 active; active means well fitted inhibition curve with a large enough effect; inconclusive means small, poorly fitted or top-dose-only effect; inactive means no such curve, though single readings can be large or run the other way; further: nearly all actives have a fitted effect of over 45% in size
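AMA1 (3D7) with his tag at 25 nM final met compounds first, then biotinylated RON2 peptide at 25 nM; detection used donor plus acceptor beads, 10 µg/mL apiece, read by AlphaScreen after 30 min at room temperature.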
Shiga inhibitor = Shiga toxin inhibition; inhibition, % at 38.7 µM; 9.2% of 290,000 active; Vero cells, Shiga toxin protein synthesis inhibition reporter; in the data active means inhibition mostly above about 28%, no sharp cut-off; inactive means mostly below about 43%
Hits are given with their value; . = inactive; ? = inconclusive; / = no result shown; + = active, no number; [ ] = remark or other dose.

SMILES	Cycloheximide cs	LASV entry inh	Marburg entry inh	AMA1-RON2 inh	Shiga inhibitor
Cc1oc(C(=O)Nc2ccc(O)cc2)cc1COc1ccccc1	15.9	20µM	?	.	38.1
COC(=O)[C@H](C)Sc1nc2c(c(=O)n(C)c(=O)n2C)n1CCC(C)C	/	/	.	/	/
C=CCN1C=CC(=C/C=C(/C#N)C(=O)OCC)C=C1	34	?	?	.	.
CC1CCN(C(=O)COC(=O)c2cccs2)CC1	/	.	.	.	/
Cc1cc(C)c2c(CC(=O)Nc3c(C(=O)c4ccc(F)cc4)oc4ccccc34)coc2c1	/	.	.	/	/
CC1(C(=O)Nc2ccc3c(c2)OCCO3)CSCC(=O)N1C1CC1 (stereo not given)	/	/	/	.	/
O=C(Cc1c[nH]c2ccccc12)N1CCc2ccccc21	30	.	.	.	87
CCC(=O)N1CCCC1(C)C(=O)NCc1ccc(SC)cc1 (stereo not given)	/	/	/	.	/
Cc1ccc(C)c(Cn2c(=O)n(-c3ccccc3)c(=O)c3c4c(sc32)CCCC4)c1	/	?	.	/	/
CN(C)c1ccc(N/C=C/C(=O)c2ccc(F)cc2)cc1	65	?	?	.	63
COc1ccc(C(=O)/C(=C\c2sccc2C)c2nc3ccccc3o2)cc1	18.8	.	.	/	.
Cc1ccsc1C(=O)NNC(=O)C1CC=CCC1C(=O)O (stereo not given)	45	.	?	.	+
CCC1CCCCN1C(=O)c1ccc2nc(Cc3ccc(OC)cc3)oc2c1 (stereo not given)	35	/	/	.	77
CCOC(=O)C(NC(=O)c1ccccc1F)(Nc1cc(C)on1)C(F)(F)F (stereo not given)	.	.	.	.	.
C#CCn1cc(/C=N/NC(=O)COc2cccc3cccnc23)c2ccccc21	12	.	?	.[11.6 µM]	26
COC(=O)CCc1c(C)nn(-c2ccccc2)c1C	25	?	.	.	64
COc1cc(OC)cc(C(=O)Nc2cccc3ccccc23)c1	.	/	/	.	.
CC(C)(C)Nc1nc(-c2ccc3c(c2)CCN3C(=O)C2CC2)cs1	43	?	?	.	98
CCc1cccc2c(C(=O)COC(=O)c3nccnc3N)c[nH]c12	/	.	.	.	/
COc1ccccc1N1CCN(C(=O)c2ccc3c(c2)N(Cc2ccccc2)C(=O)c2ccccc2S3(=O)=O)CC1	/	.	8.91µM	/	/
Cc1ccc(OCCSc2ncnc3nc[nH]c23)cc1	61	?	?	.	.
Cc1cccc(C)c1OCC(=O)Nc1ccccc1C(F)(F)F	.	.	.	.	.
CC1Oc2ccccc2N(CC(=O)Nc2ccc3c(c2)OCCO3)C1=O (stereo not given)	44	.	.	.	.
Cc1cc(C(=O)Nc2nc(-c3ccccn3)cs2)ccc1[N+](=O)[O-]	28	?	?	.	.
C#CCCCON=C1C[C@@H](O)[C@H](O)[C@H]2[C@@H]3C(=O)N(c4ccc(F)cc4F)C(=O)[C@@H]3CC[C@@H]12	/	/	.	/	/
SMILES	Cycloheximide cs	LASV entry inh	Marburg entry inh	AMA1-RON2 inh	Shiga inhibitor
CN(CC(=O)Nc1c(F)cccc1F)Cc1cccs1	14.2	.	.	.	.
COc1ccc(-c2cc(C(=O)OCC(=O)N(C)C3CCS(=O)(=O)C3)c3ccccc3n2)cc1OC (stereo not given)	17	?	?	.	.
O=C1C=C(c2c(O)ccc3ccccc23)c2ccccc2C1=O	/	6.3µM	?	?	/
c1csc(-c2nc3nc4ccccc4nc3n2Cc2ccc3c(c2)OCO3)c1	12.2	?	?	.	32.8
N#Cc1c(/N=C/c2ccco2)sc2c1CCCCC2	35	.	.	?	.
CCCCc1ccc(NC(=S)N2CCCC(C)C2)cc1 (stereo not given)	21	.	?	.	41
Cc1ccc(-c2csc3ncnc(SCC(N)=O)c23)cc1	.	.	.	.	.
O=C(NCCO)c1ccc2c3n(nc2c1)-c1ccc(Cl)cc1CO3	54.1	/	/	.	79.2
O=C(c1cccnc1)N1CCC2CC1c1c(Cl)cccc12 (stereo not given)	/	/	/	.	/
CS(=O)(=O)N1CCN(c2ccc(NC(=O)Cc3ccccc3)cc2)CC1	.	.	.	.	.
Cc1ccc(NC(=O)c2ccccc2OCC(=O)c2ccccc2)cc1	.	.	.	.	.
COc1ccccc1C(=O)OCC(=O)Nc1ccccc1OC(F)F	.	/	/	.	.
COc1ccc(-c2ccc(CCC(=O)O)n2NC(=O)c2cccs2)cc1	21.9	.	?	.	.
O=C(NCc1ccccc1)c1cnc2n(c1=O)CCS2	.	.	.	.	.
CN(C)CCCNc1cc(C(C)(C)C)nc2c(-c3ccccc3)cnn12	47	?	?	.	61
COc1cccc(CN(C)C(=O)/C=C/c2ccc(S(=O)(=O)N3CCCCCC3)cc2)c1	.	?	?	.	.
COc1ccc(-n2nc3cc(C)c(NC(=O)C(C)C)cc3n2)cc1	36	/	.	/	69
Cc1cccc(-n2ncc3c(NC4CCCCC4)ncnc32)c1	46	/	/	.	75
NS(=O)(=O)c1ccc(CCNC(=O)c2ccc(OCC3CCCO3)cc2)cc1 (stereo not given)	.	.	.	.	.
